{
  "source": "PubChem BioAssay (NCATS)",
  "note": "Inconclusive results are not listed. Activity calls are given as the source filed them. The call rests on the fitted dose curve; in most records, active means well fitted inhibition curve with a large enough effect; inconclusive means small, poorly fitted or top-dose-only effect; inactive means flat fitted curve, though single readings scatter. On the % scale 0 is the no-effect control and ±100 the full control effect; potency means the concentration at half of the fitted maximal effect.",
  "data": [
    {"test_system": "KB-3-1", "assay": "Cytotoxic Profiling of Annotated Libraries Using Quantitative High-Throughput Screening (AID 1296008); further: nearly all actives have a fitted effect of over 60% in size", "details": "Five cell lines viability, CellTiter-Glo ATP luminescence, 48-72 h; max response: stronger effect = lower value", "in_short": "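Compounds were pin-transferred onto cells and incubated 48 or 72 hr at 37 degree Celsius, 95% humidity. CellTiter-Glo was added, plates sat 10 min at room temperature, then ATP-coupled luminescence was imaged as the viability read-out.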", "values": [
      {"smiles": "CC(=O)NCCCS(=O)(=O)O", "max response": "14.2% (inactive)"},
      {"smiles": "NC(=O)OC[C@@H]1[C@H](NC(=O)/C(=N\\OCC(=O)O)c2csc(N)n2)C(=O)N1S(=O)(=O)O", "max response": "-1.39% (inactive)"},
      {"smiles": "CN1CCc2c(c3ccccc3n2Cc2ccccc2)C1", "max response": "8.09% (inactive)"},
      {"smiles": "Nc1nc(/C(=C/CC(=O)O)C(=O)N[C@@H]2C(=O)N3C(C(=O)O)=CCS[C@H]23)cs1", "max response": "-7.11% (inactive)"},
      {"smiles": "CO/N=C(\\C(=O)N[C@@H]1C(=O)N2C(C(=O)O)=C(CSc3nc(C)c(CC(=O)O)s3)CS[C@H]12)c1csc(N)n1", "max response": "2.01% (inactive)"},
      {"smiles": "O=C(O)c1ccc(NC2OC[C@@H](O)[C@H](O)[C@H]2O)cc1", "note": "(some centres not stated)", "max response": "-17.7% (inactive)"},
      {"smiles": "S=C1SCN(Cc2ccccc2)CN1Cc1ccccc1", "max response": "37.7% (inactive)"},
      {"smiles": "COC1=C(OC)C(=O)C(C/C=C(\\C)CC/C=C(\\C)CC/C=C(\\C)CC/C=C(\\C)CC/C=C(\\C)CC/C=C(\\C)CC/C=C(\\C)CC/C=C(\\C)CC/C=C(\\C)CCC=C(C)C)=C(C)C1=O", "max response": "-15.4% (inactive)"},
      {"smiles": "CC(CNC(=O)c1cccnc1)NC(=O)c1cccnc1", "note": "(configuration not stated)", "max response": "-1.27% (inactive)"},
      {"smiles": "Cc1ccc(C(C)(C)c2ccc(C)cc2)cc1", "max response": "-2.63% (inactive)"},
      {"smiles": "C[N@+]12CCCC[C@@H]1CCC(=C(c1cccs1)c1cccs1)C2", "max response": "-14.7% (inactive)"},
      {"smiles": "C[C@H](CCC(=O)O)[C@H]1CC[C@H]2[C@@H]3[C@H](O)C[C@@H]4C[C@H](O)CC[C@]4(C)[C@H]3C[C@H](O)[C@]12C", "max response": "1.07% (inactive)"},
      {"smiles": "O=P(O)(O)O", "max response": "2.99% (inactive)"},
      {"smiles": "O=C(Nc1ccc(O)cc1)c1ccccc1O", "max response": "4.06% (inactive)"},
      {"smiles": "CCCCC(=O)O[C@H]1CC[C@H]2[C@@H]3CCc4cc(O)ccc4[C@H]3CC[C@]12C", "max response": "0.0537% (inactive)"},
      {"smiles": "c1ccc2ccccc2c1", "max response": "-0.155% (inactive)"},
      {"smiles": "O=C(O)/C=C/c1ccccc1", "max response": "5.56% (inactive)"},
      {"smiles": "C[C@H](CCCC(C)(C)O)[C@H]1CC[C@H]2[C@@H]3CC=C4C[C@@H](O)CC[C@]4(C)[C@H]3CC[C@]12C", "max response": "2.18% (inactive)"},
      {"smiles": "CCCCCCCCCCCC(=O)OC[C@@H](O)C1OC[C@H](O)[C@H]1O", "note": "(some centres not stated)", "max response": "3.33% (inactive)"},
      {"smiles": "O=P(O)(O)OC[C@H](O)CO", "max response": "-16.7% (inactive)"},
      {"smiles": "CN(C)CCOc1ccc(/C(=C(/CCCl)c2ccccc2)c2ccccc2)cc1", "max response": "-3.21% (inactive)"},
      {"smiles": "C#C[C@]1(O)CC[C@@H]2[C@H]3CCC4=CC(=O)CC[C@H]4[C@H]3C(=C)C[C@@]21CC", "max response": "1.8% (inactive)"},
      {"smiles": "Cc1cccc(C)c1Nc1ncccc1C(=O)O", "max response": "-0.608% (inactive)"},
      {"smiles": "O=C(O)COc1ccccc1/C=N/NC(=O)c1ccncc1", "max response": "4.6% (inactive)"},
      {"smiles": "CC1CC(O)CC(C)(C)C1", "note": "(configuration not stated)", "max response": "4.01% (inactive)"},
      {"smiles": "O=S(=O)(O)CCCS(=O)(=O)O", "max response": "0.835% (inactive)"},
      {"smiles": "NC[C@H]1O[C@H](O[C@H]2[C@H](O)[C@@H](O[C@H]3O[C@H](CO)[C@@H](O)[C@H](N)[C@H]3O)[C@H](N)C[C@@H]2N)[C@H](O)[C@@H](O)[C@@H]1O", "max response": "14.5% (inactive)"},
      {"smiles": "CCOC(C)OCC", "max response": "-6.86% (inactive)"},
      {"smiles": "CC1=CC(=O)NS(=O)(=O)O1", "max response": "-8.51% (inactive)"},
      {"smiles": "CO/N=C(\\C(=O)N[C@@H]1C(=O)N2C(C(=O)O)=CCS[C@H]12)c1csc(N)n1", "max response": "1.16% (inactive)"},
      {"smiles": "CC1=CC(=C(c2ccc(N)cc2)c2ccc(N)cc2)C=CC1=N", "Potency": "10.3 µM (active)"},
      {"smiles": "CN(CCO)CC(O)Cn1cnc2c1c(=O)n(C)c(=O)n2C", "note": "(configuration not stated) (tested in a mixture with another compound)", "max response": "-4.03% (inactive)"},
      {"smiles": "O=C(O)CCC/C=C\\C[C@@H]1[C@@H](/C=C/[C@@H](O)COc2cccc(C(F)(F)F)c2)[C@H](O)C[C@@H]1O", "max response": "-14.2% (inactive)"},
      {"smiles": "O=C(O)CCC/C=C\\C[C@@H]1[C@@H](/C=C/[C@@H](O)COc2cccc(Cl)c2)[C@H](O)C[C@@H]1O", "max response": "-2.7% (inactive)"},
      {"smiles": "CN1CCCC(CN2c3ccccc3Sc3ccccc32)C1", "note": "(configuration not stated)", "max response": "-10.2% (inactive)"},
      {"smiles": "OC[C@@H](O)C(O)[C@H](O)CO", "max response": "2.54% (inactive)"},
      {"smiles": "C=C1c2c(Cl)ccc(O)c2C(O)=C2C(=O)[C@]3(O)C(O)=C(C(N)=O)C(=O)[C@@H](N(C)C)[C@@H]3[C@@H](O)[C@H]12", "max response": "7.79% (inactive)"}
    ]}
  ]
}
